Eight compounds from PubChem BioAssay (EPA / NIEHS) can be followed below.

Inconclusive results are not listed. Calls of active or inactive are those of the source. How the source made its calls, unless noted: active means hit-call score of the fitted dose curve at least 0.9, where 1 is the maximum; inactive means score below 0.9.

Experiment [1] has as its target Paired box protein Pax-6 (Homo sapiens) (UniProt P26367). The experiment can be described thus: ATG_Pax6_CIS: Attagene CIS-FACTORIAL HepG2 Assay for human Paired Box 6 (PAX6) (AID 2282956). Particulars: HepG2 CIS-FACTORIAL PAX6 reporter transcription, RNA readout; actives raise or lower the signal. In short, it runs like this:
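Fluorescent RT-PCR products separated by capillary electrophoresis report PAX6-linked promoter mRNA in HepG2 cells 24 h post-dose. Curves fitted bidirectionally, DMSO as negative control.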

Experiment [2] is described as follows: ATG_RORE_CIS: Attagene CIS-FACTORIAL HepG2 Assay for human RAR-related Orphan Receptor Element (RORE) (AID 2282959). As to conditions: HepG2 Attagene cis-factorial RORE reporter, mRNA; actives raise or lower the signal. The method, boiled down: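 HepG2 cells transiently transfected with multiple cis-element reporter transcription units, exposed to chemical for 24 h. Reporter mRNA quantified by RT-PCR, 6-FAM primer-extension labeling, HpaI digestion and capillary electrophoresis; bidirectional fit versus DMSO baseline.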

A short description of experiment [3]: ATG_Sox_CIS: Attagene CIS-FACTORIAL HepG2 Assay for human SRY-box transcription factor (SOX) (AID 2282960). Particulars: HepG2 Attagene cis-factorial SOX reporter, mRNA; actives raise or lower the signal. The method, boiled down: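 HepG2 cells transiently transfected with cis-element-driven multiple reporter transcription units, dosed 24 h; reporter mRNA measured by RT-PCR, FAM labelling, HpaI digestion and capillary electrophoresis. Bidirectional fit versus DMSO baseline.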

The target in experiment [4] is Transcription factor Sp1 (Homo sapiens) (UniProt P08047). The experiment can be described thus: ATG_Sp1_CIS: Attagene CIS-FACTORIAL HepG2 Assay for human Specificity Protein 1 (Sp1) (AID 2282961). As to conditions: HepG2 Sp1 cis-reporter transcription, actives raise or lower the signal. The method, boiled down:
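HepG2 cells transiently transfected with multiple reporter transcription units driven by cis-regulatory elements; Sp1-responsive reporter mRNA measured 24 h after dosing by RT-PCR and capillary electrophoresis fluorescence, fitted bidirectionally against DMSO baseline.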

The nature of experiment [5]: ATG_SREBP_CIS: Attagene CIS-FACTORIAL HepG2 Assay for human Sterol Regulatory Element Binding (SREBP) (AID 2282962). As to conditions: HepG2 Attagene cis-factorial SREBP reporter, mRNA; actives raise or lower the signal. The method, boiled down:
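Endogenous factor activity is measured in HepG2 through multiplexed reporter units under cis-element control. Following a 24 h incubation, reporter transcripts are reverse-transcribed, PCR-amplified and sized by capillary electrophoresis; activity is fitted in both directions relative to DMSO.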

The target of experiment [6] is Signal transducer and activator of transcription 3 (Homo sapiens) (UniProt P40763). The experiment can be described thus: ATG_STAT3_CIS: Attagene CIS-FACTORIAL HepG2 Assay for human Signal Transducer and Activator of Transcription 3 (STAT3) (AID 2282963). Particulars: HepG2, Attagene cis-factorial STAT3 reporter transcription; actives raise or lower the signal. In short, it runs like this:
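Fluorescence intensity of 6-FAM-labelled reporter fragments, separated by capillary electrophoresis after RT-PCR, gave the signal. Cells were HepG2 transfected with cis-element reporter units and treated 24 h; fitting was bidirectional relative to DMSO.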

Experiment [7] in a line: ATG_TA_CIS: Attagene CIS-FACTORIAL HepG2 Assay for human TA Basal Promoter (AID 2282964). Particulars: HepG2 Attagene CIS-factorial TA basal promoter reporter; actives raise or lower the signal. The method, boiled down:
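Read-out: fluorescent reporter-transcript fragments resolved by capillary electrophoresis after RT-PCR and HpaI digestion. Source: HepG2 cells carrying transiently transfected multi-reporter cis constructs, treated 24 h. Endpoint fitted bidirectionally relative to DMSO.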

Experiment [8] is described as follows: ATG_TCF_b_cat_CIS: Attagene CIS-FACTORIAL HepG2 Assay for human T-Cell-Factor with beta-catenin (TCF/b-cat) (AID 2282965). As to conditions: HepG2 TCF/beta-catenin cis-reporter transcription, actives raise or lower the signal. In short, it runs like this:
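HepG2 cells transiently transfected with cis-promoter-driven multiplexed reporter units; reporter mRNA measured 24 h after dosing by RT-PCR, FAM labelling, HpaI digestion and capillary electrophoresis. Bidirectional fitting relative to DMSO baseline.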

Experiment [9] in a line: ATG_TAL_CIS: Attagene CIS-FACTORIAL HepG2 Assay for human TAL Basal Promoter (AID 2282966).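 Further: background control endpoint measuring basal TAL promoter reporter mRNA not a specific factor.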 Particulars: HepG2 Attagene cis-factorial TAL promoter reporter; actives raise or lower the signal. The method, boiled down: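 Basal-promoter background-control endpoint from a multiplexed HepG2 reporter panel. Cells were exposed 24 h, then reporter mRNA was read by RT-PCR/CE fluorescence and fitted in both directions relative to DMSO.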

Experiment [10] is described as follows: ATG_TGFb_CIS: Attagene CIS-FACTORIAL HepG2 Assay for human Transforming Growth Factor (TGF) (AID 2282967). As to conditions: HepG2 Attagene CIS TGFb reporter, mRNA transcription; actives raise or lower the signal. The method, boiled down:
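Transient MRTU transfection of HepG2 (FuGene 6). Dose 24 h. TriZol RNA, oligo(dT) RT, PCR, 6-FAM primer extension, HpaI cut, CE. Bidirectional fit, DMSO = baseline.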

Experiment [11] can be described thus: ATG_VDRE_CIS: Attagene CIS-FACTORIAL HepG2 Assay for human Vitamin D Receptor Element (VDRE) (AID 2282968). As to conditions: HepG2 VDRE cis-reporter transcription, actives raise or lower the signal. The method, boiled down:
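Compounds were applied for 24 h to HepG2 cells transfected with promoter-regulated reporter units. Total RNA was reverse-transcribed, and reporter amplicons were fluorescently labelled and sized by capillary electrophoresis.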

The target in experiment [12] is Nuclear receptor subfamily 1 group I member 3 (Homo sapiens) (UniProt Q14994). The experiment can be described thus: ATG_CAR_TRANS: Attagene TRANS-FACTORIAL HepG2 Assay for human Constitutive Androstane Receptor (CAR) (AID 2282969; active means hit-call score of the fitted dose curve at least 0.9, where 1 is the maximum;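 further: activators raise reporter mRNA above DMSO so AC50 marks induction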). As to conditions: HepG2 Attagene TRANS-FACTORIAL CAR reporter. The method, boiled down: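 Transiently transfected HepG2, multiplex TRANS reporters (CAR-Gal4 chimera driving GAL4-UAS reporter). 24 h dosing. Readout: reporter transcript by RT-PCR + capillary electrophoresis, fluorescence intensity; positive direction vs DMSO.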

Experiment [13] concerns the target X-box-binding protein 1 (Homo sapiens) (UniProt P17861). The experiment can be described thus: ATG_Xbp1_CIS: Attagene CIS-FACTORIAL HepG2 Assay for human X-box Binding Protein 1 (XBP1) (AID 2282972). Particulars: HepG2 XBP1 cis-element reporter, Attagene multiplex; actives raise or lower the signal. The method, boiled down:
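Multiplexed cis-reporter readout in transfected HepG2 liver cells. Exposure lasted 24 hours. Activity in either direction was fitted against DMSO as negative control and baseline.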

Experiment [14] in a line: ATG_PPRE_CIS: Attagene CIS-FACTORIAL HepG2 Assay for human Peroxisome Proliferator-activated Response Element (PPRE) (AID 2282958). Particulars: HepG2 PPRE cis-element reporter, Attagene transcription factor profiling; actives raise or lower the signal. The method, boiled down: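 HepG2 cells transiently transfected with multiplexed cis-element reporter units measure endogenous transcription factor activity. After 24 h compound exposure, reporter mRNA is quantified by RT-PCR, 6-FAM labeling, HpaI digestion and capillary electrophoresis; bidirectional fits are made against DMSO baseline.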

A short description of experiment [15]: ATG_M_19_TRANS: Attagene TRANS-FACTORIAL HepG2 Assay for M19 Transcription Factor (Internal Marker) (AID 2282974; active means hit-call score of the fitted dose curve at least 0.9, where 1 is the maximum). As to conditions: HepG2 Attagene TRANS-FACTORIAL M19 internal marker reporter. In short, it runs like this: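 HepG2 cells transiently transfected with multiple GAL4-UAS reporter transcription units were exposed to chemicals for 24 h. Reporter mRNA was read by RT-PCR, 6-FAM primer extension, HpaI digestion and capillary electrophoresis; gain of signal fitted relative to DMSO.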

Experiment [16] in a line: ATG_GAL4_TRANS: Attagene TRANS-FACTORIAL HepG2 Assay for GAL4 (Internal Marker) (AID 2282976; active means hit-call score of the fitted dose curve at least 0.9, where 1 is the maximum). As to conditions: HepG2 Attagene TRANS GAL4 internal marker reporter. In short, it runs like this: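 Background-control readout: GAL4-UAS reporter transcript in transiently transfected HepG2 cells after 24 h compound exposure. Measured by RT-PCR, 6-FAM primer extension, HpaI digest and capillary electrophoresis; gain-of-signal fit versus DMSO.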

For experiment [17], the target named is Estrogen receptor (Homo sapiens) (UniProt P03372). The experiment can be described thus: ATG_ERa_TRANS: Attagene TRANS-FACTORIAL HepG2 Assay for human Estrogen Receptor alpha (ERa) (AID 2282970; active means hit-call score of the fitted dose curve at least 0.9, where 1 is the maximum). Particulars: HepG2 Attagene TRANS ERa GAL4 reporter, mRNA. In short, it runs like this:
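Gal4-fusion ERa transactivation, measured as reporter transcript level in transiently transfected HepG2 cells. Exposure 24 h; RT-PCR plus capillary electrophoresis with fluorescence detection.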

The AC50 is the midpoint of the concentration-response curve, whichever way the signal moves.

Sequence of Paired box protein Pax-6 (Homo sapiens) (P26367 whole entry, looked up): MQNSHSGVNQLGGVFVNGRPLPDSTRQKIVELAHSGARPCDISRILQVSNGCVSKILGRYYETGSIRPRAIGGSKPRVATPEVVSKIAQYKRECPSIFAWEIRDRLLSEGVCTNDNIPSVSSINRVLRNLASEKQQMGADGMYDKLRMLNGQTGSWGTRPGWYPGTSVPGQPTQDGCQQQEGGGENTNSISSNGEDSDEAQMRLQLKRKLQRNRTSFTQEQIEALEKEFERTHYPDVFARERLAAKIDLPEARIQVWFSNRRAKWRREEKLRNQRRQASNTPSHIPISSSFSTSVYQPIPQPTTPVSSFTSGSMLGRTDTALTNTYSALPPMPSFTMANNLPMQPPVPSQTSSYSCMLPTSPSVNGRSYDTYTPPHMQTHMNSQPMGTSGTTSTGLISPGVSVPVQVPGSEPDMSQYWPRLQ
Sequence of Nuclear receptor subfamily 1 group I member 3 (Homo sapiens) (Q14994 whole entry, looked up, the tested form may be a part): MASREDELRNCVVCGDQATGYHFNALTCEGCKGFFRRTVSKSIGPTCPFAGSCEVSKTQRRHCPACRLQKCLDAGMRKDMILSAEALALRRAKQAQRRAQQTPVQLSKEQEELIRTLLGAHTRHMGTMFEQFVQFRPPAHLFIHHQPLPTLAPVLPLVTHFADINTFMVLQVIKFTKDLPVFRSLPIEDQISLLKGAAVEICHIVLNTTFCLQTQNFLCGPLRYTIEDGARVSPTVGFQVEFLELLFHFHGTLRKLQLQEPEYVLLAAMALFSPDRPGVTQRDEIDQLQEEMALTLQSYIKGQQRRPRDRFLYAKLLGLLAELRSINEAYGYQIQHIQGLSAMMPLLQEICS
Sequence of X-box-binding protein 1 (Homo sapiens) (P17861 whole entry, looked up): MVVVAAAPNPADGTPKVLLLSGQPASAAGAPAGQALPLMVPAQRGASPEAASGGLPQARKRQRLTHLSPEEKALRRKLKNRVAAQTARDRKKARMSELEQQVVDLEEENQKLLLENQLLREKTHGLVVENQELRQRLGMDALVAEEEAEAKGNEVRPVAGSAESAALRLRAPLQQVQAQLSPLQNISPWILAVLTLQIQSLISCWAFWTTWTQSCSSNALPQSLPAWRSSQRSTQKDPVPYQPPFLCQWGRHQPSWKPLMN
Sequence of Transcription factor Sp1 (Homo sapiens) (P08047 whole entry, looked up): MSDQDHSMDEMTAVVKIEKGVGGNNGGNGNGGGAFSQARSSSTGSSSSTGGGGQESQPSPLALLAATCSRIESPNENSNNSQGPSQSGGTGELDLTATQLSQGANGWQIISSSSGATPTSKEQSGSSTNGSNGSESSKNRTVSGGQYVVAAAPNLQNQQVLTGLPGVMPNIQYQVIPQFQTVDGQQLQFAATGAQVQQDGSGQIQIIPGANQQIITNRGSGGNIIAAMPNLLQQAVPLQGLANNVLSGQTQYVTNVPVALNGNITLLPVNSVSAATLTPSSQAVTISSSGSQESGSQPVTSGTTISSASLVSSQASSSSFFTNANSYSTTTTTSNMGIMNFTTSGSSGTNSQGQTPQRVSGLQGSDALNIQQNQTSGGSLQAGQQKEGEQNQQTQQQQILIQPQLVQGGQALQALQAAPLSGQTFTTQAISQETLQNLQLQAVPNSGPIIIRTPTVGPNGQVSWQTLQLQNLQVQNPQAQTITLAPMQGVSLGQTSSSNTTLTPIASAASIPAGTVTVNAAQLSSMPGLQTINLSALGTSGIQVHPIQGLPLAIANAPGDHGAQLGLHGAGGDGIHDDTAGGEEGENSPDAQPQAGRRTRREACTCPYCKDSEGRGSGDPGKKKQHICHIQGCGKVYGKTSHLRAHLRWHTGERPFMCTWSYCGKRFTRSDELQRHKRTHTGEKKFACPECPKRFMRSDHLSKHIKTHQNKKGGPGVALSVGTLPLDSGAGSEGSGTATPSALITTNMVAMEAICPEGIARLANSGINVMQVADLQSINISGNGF
Sequence of Signal transducer and activator of transcription 3 (Homo sapiens) (P40763 whole entry, looked up, the tested form may be a part): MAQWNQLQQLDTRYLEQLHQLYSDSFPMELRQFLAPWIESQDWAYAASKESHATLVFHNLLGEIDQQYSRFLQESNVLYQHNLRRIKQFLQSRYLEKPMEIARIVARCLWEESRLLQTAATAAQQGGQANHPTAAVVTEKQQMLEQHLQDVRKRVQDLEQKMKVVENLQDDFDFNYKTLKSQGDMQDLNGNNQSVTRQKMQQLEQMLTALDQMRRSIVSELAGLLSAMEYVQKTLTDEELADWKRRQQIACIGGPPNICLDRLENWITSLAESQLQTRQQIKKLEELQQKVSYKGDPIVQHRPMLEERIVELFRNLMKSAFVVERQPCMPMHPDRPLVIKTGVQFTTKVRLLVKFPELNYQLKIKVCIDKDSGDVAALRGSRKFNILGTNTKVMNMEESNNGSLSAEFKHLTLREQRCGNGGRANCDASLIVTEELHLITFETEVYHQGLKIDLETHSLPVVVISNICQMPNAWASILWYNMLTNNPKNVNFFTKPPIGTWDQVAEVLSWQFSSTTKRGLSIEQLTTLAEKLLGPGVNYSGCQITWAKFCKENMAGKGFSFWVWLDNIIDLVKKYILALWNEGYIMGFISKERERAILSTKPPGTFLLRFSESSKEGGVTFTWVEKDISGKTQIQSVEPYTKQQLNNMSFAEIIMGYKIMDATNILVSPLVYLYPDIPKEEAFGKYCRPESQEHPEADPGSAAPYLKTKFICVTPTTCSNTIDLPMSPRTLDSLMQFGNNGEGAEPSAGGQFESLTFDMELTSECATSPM
Sequence of Estrogen receptor (Homo sapiens) (P03372 whole entry, looked up, the tested form may be a part): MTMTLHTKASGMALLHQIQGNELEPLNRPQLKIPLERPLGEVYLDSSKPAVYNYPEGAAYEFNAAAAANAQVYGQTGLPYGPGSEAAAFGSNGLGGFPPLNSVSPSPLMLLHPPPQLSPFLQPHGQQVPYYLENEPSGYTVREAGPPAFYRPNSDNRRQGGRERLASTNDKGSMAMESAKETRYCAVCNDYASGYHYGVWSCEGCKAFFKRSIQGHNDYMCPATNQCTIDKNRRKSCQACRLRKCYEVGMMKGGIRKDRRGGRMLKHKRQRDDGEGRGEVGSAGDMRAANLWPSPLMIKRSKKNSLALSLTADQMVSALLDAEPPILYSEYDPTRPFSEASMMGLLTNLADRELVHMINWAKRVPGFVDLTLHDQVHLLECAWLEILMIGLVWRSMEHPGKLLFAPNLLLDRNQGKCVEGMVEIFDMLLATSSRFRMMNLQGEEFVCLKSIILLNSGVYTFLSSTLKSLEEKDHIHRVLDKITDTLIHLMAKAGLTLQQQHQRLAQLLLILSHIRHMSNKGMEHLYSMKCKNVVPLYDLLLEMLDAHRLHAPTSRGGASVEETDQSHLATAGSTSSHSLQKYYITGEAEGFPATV

Turning to `O=C(O)CCCCCCCC(=O)O`, the result in experiment [1], in experiment [2], in experiment [3], in [4], in experiment [5] and in experiment [6] was inactive. For the same compound, the call in experiment [7], in experiment [8], in experiment [9], in experiment [10], in experiment [11] and in experiment [12] was inactive. Further, in [13], the call was inactive.

For `CCC(=O)OCCC(C)CCC=C(C)C` (centres undefined), the compound was called inactive in experiment [1], in [14], in experiment [2], in [3], in experiment [4] and in experiment [5]. Also, the compound was classed as inactive in experiment [6], in experiment [7], in experiment [8], in [9], in experiment [10] and in experiment [11]. Also, the compound was classed as inactive in experiment [12], in [13], in [15] and in experiment [16].

Take `CN(C)C(=N)N=C(N)N`: the compound was classed as inactive in experiment [1], in experiment [14], in experiment [3], in experiment [4], in experiment [6] and in experiment [7]. Besides, the call in [8], in experiment [9], in [10], in experiment [12], in [13] and in experiment [15] was inactive. Further, the compound was called inactive in experiment [16].

Regarding `CC(C)Oc1ccccc1O`, the compound was called inactive in experiment [1], in [14], in experiment [2], in experiment [3], in [4] and in experiment [5]. Besides, the compound was called inactive in experiment [6], in experiment [7], in experiment [8], in experiment [9], in experiment [10] and in [12]. Further, the compound was called inactive in experiment [17], in [13] and in experiment [16].

Turning to `CSc1nc(NC2CC2)nc(NC(C)(C)C)n1`, the compound was called inactive in [1], in [3], in experiment [4], in experiment [5], in [6] and in experiment [7]. For the same compound, the outcome in experiment [9], in experiment [13] and in [15] was inactive. Moreover, the AC50 in experiment [14] is 100 µM (active); in experiment [8], 51.7 µM (active).

Regarding `Fc1c(F)c(F)c(Br)c(F)c1F`, the result in [1], in [14], in [3], in experiment [4], in experiment [5] and in [6] was inactive. The compound was called inactive in experiment [8], in experiment [9], in experiment [11], in experiment [12] and in [13].

As for `CCCCCCCCCCCCCOS(=O)(=O)O`, the call in experiment [1], in [2], in [3], in [4], in experiment [5] and in experiment [6] was inactive. In addition, the compound was classed as inactive in experiment [7], in experiment [8], in [9], in [10], in [11] and in [13]. Further, the compound was called inactive in [16]. In experiment [14], the AC50 is 7.4 µM (active).

With `FC1(F)C(F)(F)C(F)(F)C2(F)C(F)(C1(F)F)C(F)(F)C(F)(F)C1(F)C(F)(F)C(F)(F)C(F)(F)C(F)(F)C12F` (centres undefined), the call in experiment [1], in experiment [14], in experiment [2], in experiment [3], in experiment [5] and in experiment [6] was inactive. Further, the compound was classed as inactive in [7], in [8], in [9], in [10] and in experiment [11].
